Bioassay records from PubChem BioAssay.
RecA splice inh – inhibitors of M. tuberculosis RecA intein splicing. P9WHJ3. cell-free RecA intein splicing, fluorescence. inhibition, % (test concentration not listed). 0.75% of 290,000 active. AID 2221; in the data active means inhibition above about 30%
Rv3671c protease – inhibitors of M. tuberculosis serine protease Rv3671c | inhibition, % at 5.96 µM | 0.048% of 320,000 active | AID 2606; in the data active means inhibition above about 38%;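 further: extracellular domain of Rv3671c used as enzyme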
FBA Mtb inh – inhibitors of M. tuberculosis fructose-bisphosphate aldolase. purified M. tuberculosis FBA, fluorescence read-out. inhibition, % at 1 µM. 2.3% of 360,000 active; in the data active means inhibition above about 27%
UGM FP inh – blocks M. tuberculosis UGM enzyme; purified UGM, fluorescence polarization probe displacement; 0.06% of 320,000 active; inhibition, % at 10 µM; in the data active means inhibition above about 10%, passing the limit was not always enough
Target sequence (P9WIQ1 whole entry, looked up): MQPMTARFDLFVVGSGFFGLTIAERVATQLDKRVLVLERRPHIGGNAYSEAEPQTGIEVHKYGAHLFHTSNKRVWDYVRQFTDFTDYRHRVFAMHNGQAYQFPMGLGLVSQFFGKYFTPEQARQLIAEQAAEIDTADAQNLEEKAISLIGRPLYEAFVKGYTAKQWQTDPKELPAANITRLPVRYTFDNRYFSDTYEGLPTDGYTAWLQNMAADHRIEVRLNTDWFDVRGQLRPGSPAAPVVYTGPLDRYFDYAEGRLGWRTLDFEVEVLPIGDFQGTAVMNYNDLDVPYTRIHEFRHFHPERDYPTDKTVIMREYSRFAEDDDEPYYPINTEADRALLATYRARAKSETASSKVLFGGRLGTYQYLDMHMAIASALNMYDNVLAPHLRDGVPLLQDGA
GDH-TPI inh – inhibits GDH-TPI coupling enzymes, artifact for Mtb FBA screen; GDH-TPI coupled enzyme counterscreen, NADH absorbance; inhibition, % at 4.8 µM; 1.2% of 360,000 active; AID 588335; in the data active means inhibition above about 30%
BH1578 lux ind – quorum light induction in luxS cqsA deficient V. cholerae; AID 588436; V. cholerae BH1578 lux reporter, luminescence, 6 h; activation, % at 18.7 µM; 0.16% of 350,000 active; in the data active means activation mostly above about 9.7%, no sharp cut-off
A number is an active result; i = inactive; nt = no result shown; + = active, no number. A selection: hits, their analogues and other compounds. The true share with any hit is near 4.1%.

SMILES	RecA splice inh	Rv3671c protease	FBA Mtb inh	UGM FP inh	GDH-TPI inh	BH1578 lux ind
COc1ccc(C(C)(C)C)cc1NC(=O)CCCN1C(=O)CN(C)C1=O	nt	nt	i	nt	i	i
Cc1cccc(C2=NN(c3ccc(Br)cc3)[C@@H](C(=O)N3CCOC3=O)[C@@H]2c2ccc(Cl)cc2)c1	nt	nt	70	nt	i	i
O=C(O)c1ccc(N/N=C/C=C/c2ccc([N+](=O)[O-])o2)cc1	i	i	i	i	31	i
O=C(NCC1CCCO1)c1coc2nc3ccccc3nc12 (configuration not stated)	i	i	126.2	i	i	+
O=C1c2ccccc2-c2cccc3cccc1c23	nt	nt	i	nt	i	i
COC(=O)C1=C(C)NC(C)=C(C(=O)OCC2CCCO2)C1c1cccc(Br)c1 (configuration not stated)	nt	i	i	i	i	i
COc1cc(Cl)ccc1OC1(C)CCN(Cc2ccc(-c3ccccn3)cc2)C1 (configuration not stated)	nt	nt	i	nt	i	i
CC(=O)c1cc2ccc(O)cc2oc1=O	i	i	+	i	i	i
COC(=O)C1=CNC=C(C(=O)OC)C1c1ccc(Cl)cc1	i	i	+	i	i	i
CCCCCn1c(=NC(C)=O)c(C#N)cc2c(=O)n3ccccc3nc21	i	i	133.1	i	i	i
COc1ccc(C(C)=NNS(=O)(=O)c2ccc(C)cc2)cc1OC	nt	nt	i	nt	i	i
CC(C)C(=O)Nc1nc2cc3c(cc2s1)OCO3	i	i	i	i	i	i
Cc1c(CC(=O)O)c(=O)oc2cc(OCc3ccc(F)cc3Cl)ccc12	i	i	167	i	i	i
O=C(COC(=O)c1cnccn1)Nc1cccc(F)c1	nt	i	i	i	i	i
COc1ccc(C2/C(=C(/O)c3ccc(C)cc3)C(=O)C(=O)N2C)cc1 (configuration not stated)	i	i	i	i	32.5	i
COC(=O)Cn1cc(/C=N/NC(=O)c2ccc(C#N)cc2F)c2ccccc21	i	i	i	i	38	i
CC1(CC(=O)N/N=C/c2ccc(-c3cccc(C(F)(F)F)c3)o2)OCCO1	i	i	i	i	37	i
Cc1cc(-c2ccccc2)nc(=O)[nH]1	nt	i	i	i	i	i
Cc1ccc(C(=O)N/N=C\c2ccc[nH]2)cc1[N+](=O)[O-]	i	i	i	i	48.0	nt
CCCCCCSc1cc(-c2nc3cnccn3c2NCc2ccccc2)ccc1OC	i	i	i	i	i	i
C[C@H](CO)N1C[C@H](C)[C@@H](CN(C)C(=O)c2ccccc2)OCc2cn(nn2)CCCC1=O	nt	nt	i	nt	i	i
N#C/C(=C\C=C\c1ccccc1)C(=O)NCc1cccnc1	i	i	i	i	31	i
O=[N+]([O-])c1ccc(-c2ccc(/C=N/c3c(-c4ccco4)nc4ccccn34)o2)cc1	i	i	i	i	49.2	i
CSCCC(NC(=O)COc1ccccc1)C(=O)N1CCCC(C(F)(F)F)C1 (configuration not stated)	i	i	i	i	i	i
Cn1c(C(=O)N2CCN(C(=O)c3ccco3)CC2)cc2c(=O)n3ccccc3nc21	i	i	+	i	i	i
SMILES	RecA splice inh	Rv3671c protease	FBA Mtb inh	UGM FP inh	GDH-TPI inh	BH1578 lux ind
CN(C(=O)c1ccc(Cl)cc1)C1CCS(=O)(=O)C1 (configuration not stated)	nt	i	i	i	i	i
COc1ccc(CNC(=O)CC2C[C@H](C(=O)N3CCOCC3)[C@@]3(C)c4[nH]c5ccccc5c4CCN3C2=O)cc1OC (some centres not stated)	nt	i	i	i	i	i
O=C(CC1N=C2c3ccccc3N=C(SCc3ccc(F)cc3)N2C1=O)NCc1ccco1 (configuration not stated)	i	i	i	i	i	17
CCOC(=O)c1cc2c(=O)n3ccccc3nc2n(Cc2ccco2)c1=NC(=O)c1ccc(OC)cc1	i	i	115	i	i	i
CCN(C[C@H]1N[C@@](Cc2ccccc2)(C(=O)OC)[C@H]2C(=O)N(C)C(=O)[C@@H]12)C(=O)Nc1ccc(Cl)cc1	nt	i	i	i	i	i
CN(C)S(=O)(=O)c1cccc(NC(=O)c2cccc(S(=O)(=O)N3CCCCCC3)c2)c1	nt	nt	i	nt	i	i
CC(Sc1nnc(-c2cccnc2)o1)C(=O)NC1CCCC1 (configuration not stated)	nt	i	i	i	i	i
O=C(Nc1ccc(-c2nc3ccc(NC(=O)c4cccs4)cc3[nH]2)cc1)c1cccs1	i	i	i	i	51	i
CCCCN(C(=O)c1cnccn1)c1c(N)n(CCC)c(=O)[nH]c1=O	nt	i	i	i	i	i
CCOC(=O)[C@H]1[C@H]2COc3ccc(OC)cc3[C@@H]2N2C(=O)[C@H](C)NC(=O)[C@@]12C	nt	i	i	i	i	i
CC(OC(=O)Cc1c[nH]c2ccccc12)C(=O)Nc1ccccc1[N+](=O)[O-] (configuration not stated)	i	i	i	i	i	i
O=c1c2ccccc2oc2cc(NCCCn3ccnc3)ccc12	i	i	+	i	i	i
COc1cccc(-c2c(C(=O)N/N=C/c3sccc3C)nnn2-c2nonc2N)c1	i	i	i	i	34.8	i
Cc1ccn2c(=O)c(NC(=O)c3ccc4c(c3)OCO4)c(C)nc2c1	nt	nt	i	nt	31.2	i
Cc1cc(CN2C(=O)c3ccccc3C2=O)on1	i	i	i	i	i	i
O=C(N/N=C/c1cnc2ccccc2n1)c1cccc(F)c1	i	i	i	i	37	i
FC(F)(F)c1cccc(Cn2cnc(NC(=S)NCCc3ccccc3)n2)c1	i	i	i	i	i	i
Cc1ccc(S(=O)(=O)NCCC(=O)NCCOc2ccccc2)cc1	nt	nt	i	nt	i	i
CC(C)(C)c1ccc(-c2ncccc2O)cc1	i	i	170	i	i	i
Cc1cc(NC(=O)c2cn(C3CCCCC3)c(=O)c3c2c2ccccc2n3C)no1	i	i	i	i	i	i
CSc1ncc(C(=O)O)c(C)n1	i	i	i	i	i	i
CNc1nc(N)c([N+](=O)[O-])c(Nc2ccccc2OC)n1	i	i	i	i	32	i
CN(C)c1ccc(C(=O)c2ccccc2C(=O)O)c(O)c1	i	i	i	i	40.7	i
NC(=O)C1CN(S(=O)(=O)c2ccc(Cl)cc2F)c2ccccc2O1 (configuration not stated)	i	i	i	i	i	i
Cc1ccc(N2CCCn3c2cc(C)c(C#N)c3=O)cc1C	i	i	i	i	39	i
SMILES	RecA splice inh	Rv3671c protease	FBA Mtb inh	UGM FP inh	GDH-TPI inh	BH1578 lux ind
COc1ccccc1C(=O)NC(=O)COC(=O)c1nccnc1N	nt	i	144	i	i	i
Cc1ccc(C(=O)NCCOc2ccc(Cl)cc2)cc1	i	i	i	i	i	i
Cc1ccn2c(=O)c(NC(=O)c3cccs3)c(C)nc2c1	i	i	i	i	i	i
Cn1c(C(=O)O)cc2c(=O)n3ccccc3nc21	i	i	+	i	i	i
CC1(C(=O)NCc2ccco2)Cc2c(-c3ccc(C(N)=O)cc3)ccnc2O1 (configuration not stated)	nt	nt	i	nt	i	i
CCOc1cc(C(=O)N(C)CC(=O)Nc2cccc(F)c2)ccc1OCC(=O)N1CCOCC1	i	i	i	i	i	i
